# How the values were obtained:
# Assay in all cases: DAPPL (digital affinity profiling via proximity ligation, sequencing); 10 mM Tris-HCl pH 7.5, 50 mM NaCl, 1 mM DTT, 4% glycerol, room temperature, 30 min; GST-TFs on glutathione beads, 16-mer random dsDNA library, 0.1% formaldehyde crosslink after washing; high values mean tight binding
# Details in all cases: protein: recombinant; tags: N-terminal GST; dsDNA, one strand shown
# [1] = target: T1, ELK1 (Homo sapiens, UniProt P19419 1-428)
# T1 sequence: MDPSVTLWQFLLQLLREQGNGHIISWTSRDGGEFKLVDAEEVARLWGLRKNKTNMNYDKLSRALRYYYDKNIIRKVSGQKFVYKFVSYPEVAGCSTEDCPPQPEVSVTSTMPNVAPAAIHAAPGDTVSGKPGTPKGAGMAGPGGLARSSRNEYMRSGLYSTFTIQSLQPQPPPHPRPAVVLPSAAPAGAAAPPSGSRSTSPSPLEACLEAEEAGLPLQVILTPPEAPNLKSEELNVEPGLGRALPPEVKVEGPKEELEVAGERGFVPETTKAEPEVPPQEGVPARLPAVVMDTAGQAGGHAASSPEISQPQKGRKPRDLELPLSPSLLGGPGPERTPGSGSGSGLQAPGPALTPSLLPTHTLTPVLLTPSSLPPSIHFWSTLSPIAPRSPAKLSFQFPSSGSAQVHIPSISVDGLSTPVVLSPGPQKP
# Summary of the method: (§1)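 Pools were built from human transcription factors expressed in yeast as GST fusions, captured on glutathione beads and DNA-barcoded, along with a tag-only sample. Incubation with 200 nmole of a 16-mer random double-stranded DNA library lasted 30 min at room temperature in Tris/NaCl/DTT/glycerol buffer, and was followed by washing, 0.1% formaldehyde crosslinking, proximity ligation, PCR amplification and Illumina NextSeq500 sequencing. Binding signal is the quotient of each hexamer's read frequency for a factor and its frequency for the tag-only sample.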
# [2] = target: T2, ERG (Homo sapiens, UniProt P11308 1-479)
# T2 sequence: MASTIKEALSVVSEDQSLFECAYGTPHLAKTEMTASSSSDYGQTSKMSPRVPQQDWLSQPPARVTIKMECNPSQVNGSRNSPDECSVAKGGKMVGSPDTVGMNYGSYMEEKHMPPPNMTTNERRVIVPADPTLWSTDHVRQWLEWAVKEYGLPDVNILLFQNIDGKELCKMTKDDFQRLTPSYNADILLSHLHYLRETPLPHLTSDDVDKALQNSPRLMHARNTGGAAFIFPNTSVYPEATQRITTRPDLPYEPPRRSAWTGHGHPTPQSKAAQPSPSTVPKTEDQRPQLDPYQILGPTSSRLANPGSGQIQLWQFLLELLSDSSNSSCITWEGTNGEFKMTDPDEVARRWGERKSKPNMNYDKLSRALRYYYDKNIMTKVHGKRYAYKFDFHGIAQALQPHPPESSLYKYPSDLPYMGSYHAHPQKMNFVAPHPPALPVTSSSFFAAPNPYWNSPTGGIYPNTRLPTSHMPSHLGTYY
# Summary of the method: as §1
# [3] = target: ELF1 (Homo sapiens, UniProt P32519 1-619)
# Chain of ELF1 (P32519 whole entry): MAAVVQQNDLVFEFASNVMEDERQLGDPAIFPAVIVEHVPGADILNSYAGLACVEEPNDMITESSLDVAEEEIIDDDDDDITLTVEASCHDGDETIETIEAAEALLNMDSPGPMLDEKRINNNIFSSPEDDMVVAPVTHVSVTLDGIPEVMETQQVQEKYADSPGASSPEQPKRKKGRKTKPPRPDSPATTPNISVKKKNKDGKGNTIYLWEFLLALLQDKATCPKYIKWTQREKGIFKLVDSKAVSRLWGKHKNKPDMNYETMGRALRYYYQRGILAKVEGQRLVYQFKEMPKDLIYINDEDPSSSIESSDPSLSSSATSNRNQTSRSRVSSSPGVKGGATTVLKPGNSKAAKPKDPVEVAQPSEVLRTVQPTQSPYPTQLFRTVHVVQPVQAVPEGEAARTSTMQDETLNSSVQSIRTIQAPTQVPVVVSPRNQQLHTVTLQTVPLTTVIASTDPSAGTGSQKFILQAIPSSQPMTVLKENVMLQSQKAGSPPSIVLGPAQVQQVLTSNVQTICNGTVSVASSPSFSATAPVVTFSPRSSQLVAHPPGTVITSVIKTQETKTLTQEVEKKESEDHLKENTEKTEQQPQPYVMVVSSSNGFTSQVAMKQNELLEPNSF
# Summary of the method: as §1
# [4] = target: SPIB (Homo sapiens, UniProt Q01892 1-262)
# Chain of SPIB (Q01892 whole entry): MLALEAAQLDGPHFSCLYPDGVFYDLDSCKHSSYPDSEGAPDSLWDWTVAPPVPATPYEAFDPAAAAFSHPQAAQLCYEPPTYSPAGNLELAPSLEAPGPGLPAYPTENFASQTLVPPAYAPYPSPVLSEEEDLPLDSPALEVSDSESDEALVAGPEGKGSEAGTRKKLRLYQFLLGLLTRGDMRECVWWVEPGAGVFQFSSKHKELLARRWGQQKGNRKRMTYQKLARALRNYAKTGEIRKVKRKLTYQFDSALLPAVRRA
# Summary of the method: as §1
# [5] = target: T3, FEV (Homo sapiens, UniProt Q99581 1-238)
# T3 sequence: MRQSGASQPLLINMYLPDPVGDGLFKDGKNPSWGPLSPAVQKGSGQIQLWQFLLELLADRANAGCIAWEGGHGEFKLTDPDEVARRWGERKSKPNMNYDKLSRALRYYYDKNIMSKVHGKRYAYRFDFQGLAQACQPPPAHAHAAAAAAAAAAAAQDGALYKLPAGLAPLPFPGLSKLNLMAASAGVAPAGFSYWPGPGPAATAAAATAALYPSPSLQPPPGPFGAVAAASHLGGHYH
# Summary of the method: as §1
# [6] = target: T4, SPIC (Homo sapiens, UniProt Q8N5J4 1-248)
# T4 sequence: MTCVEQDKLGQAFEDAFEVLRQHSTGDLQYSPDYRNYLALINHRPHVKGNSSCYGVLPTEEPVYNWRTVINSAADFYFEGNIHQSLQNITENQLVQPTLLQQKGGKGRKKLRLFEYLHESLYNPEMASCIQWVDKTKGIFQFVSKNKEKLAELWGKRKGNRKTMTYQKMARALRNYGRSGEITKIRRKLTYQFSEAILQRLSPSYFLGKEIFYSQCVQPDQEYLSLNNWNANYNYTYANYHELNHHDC
# Summary of the method: as §1
# [7] = target: ELF4 (Homo sapiens, UniProt Q99607 1-663)
# Chain of ELF4 (Q99607 whole entry): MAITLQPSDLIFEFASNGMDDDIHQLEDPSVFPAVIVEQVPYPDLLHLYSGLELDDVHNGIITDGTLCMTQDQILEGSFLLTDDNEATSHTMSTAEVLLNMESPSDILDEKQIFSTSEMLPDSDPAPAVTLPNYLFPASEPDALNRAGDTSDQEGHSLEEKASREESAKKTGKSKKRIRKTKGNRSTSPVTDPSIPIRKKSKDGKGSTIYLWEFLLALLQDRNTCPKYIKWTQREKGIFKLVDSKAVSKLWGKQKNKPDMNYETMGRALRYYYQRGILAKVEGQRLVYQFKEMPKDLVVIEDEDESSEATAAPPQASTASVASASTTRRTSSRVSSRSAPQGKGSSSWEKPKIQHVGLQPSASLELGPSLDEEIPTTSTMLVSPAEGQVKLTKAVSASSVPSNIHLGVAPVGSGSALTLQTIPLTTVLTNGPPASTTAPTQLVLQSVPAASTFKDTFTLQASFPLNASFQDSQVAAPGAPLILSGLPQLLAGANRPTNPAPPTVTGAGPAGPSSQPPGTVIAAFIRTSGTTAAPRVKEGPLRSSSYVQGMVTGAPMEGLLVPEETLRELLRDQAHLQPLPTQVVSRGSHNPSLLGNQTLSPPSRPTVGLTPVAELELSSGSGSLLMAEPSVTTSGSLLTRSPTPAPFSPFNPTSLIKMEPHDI
# Summary of the method: as §1
# [8] = target: T5, ETV2 (Homo sapiens, UniProt O00321 1-342)
# T5 sequence: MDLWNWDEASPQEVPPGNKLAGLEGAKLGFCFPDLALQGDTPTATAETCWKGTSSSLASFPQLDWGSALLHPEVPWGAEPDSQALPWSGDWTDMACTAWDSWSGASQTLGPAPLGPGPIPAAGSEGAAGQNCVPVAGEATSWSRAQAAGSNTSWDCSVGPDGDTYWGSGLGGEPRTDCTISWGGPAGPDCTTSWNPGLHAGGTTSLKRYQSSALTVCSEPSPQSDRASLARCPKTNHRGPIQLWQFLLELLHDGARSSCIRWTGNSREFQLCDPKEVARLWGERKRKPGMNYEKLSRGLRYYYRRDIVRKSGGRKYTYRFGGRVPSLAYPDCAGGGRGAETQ
# Summary of the method: as §1
# [9] = target: CRX (Homo sapiens, UniProt O43186 1-299)
# Chain of CRX (O43186 whole entry): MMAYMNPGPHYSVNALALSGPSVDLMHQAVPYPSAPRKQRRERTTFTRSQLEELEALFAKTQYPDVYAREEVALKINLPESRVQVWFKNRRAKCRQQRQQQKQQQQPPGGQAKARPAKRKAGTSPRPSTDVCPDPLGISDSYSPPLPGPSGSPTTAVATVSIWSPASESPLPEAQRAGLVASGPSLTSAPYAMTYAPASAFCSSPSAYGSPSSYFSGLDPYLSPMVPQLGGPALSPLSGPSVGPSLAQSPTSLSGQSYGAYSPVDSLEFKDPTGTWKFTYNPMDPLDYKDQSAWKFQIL
# Summary of the method: as §1
# [10] = target: T6, ETV3L (Homo sapiens, UniProt Q6ZN32 1-361)
# T6 sequence: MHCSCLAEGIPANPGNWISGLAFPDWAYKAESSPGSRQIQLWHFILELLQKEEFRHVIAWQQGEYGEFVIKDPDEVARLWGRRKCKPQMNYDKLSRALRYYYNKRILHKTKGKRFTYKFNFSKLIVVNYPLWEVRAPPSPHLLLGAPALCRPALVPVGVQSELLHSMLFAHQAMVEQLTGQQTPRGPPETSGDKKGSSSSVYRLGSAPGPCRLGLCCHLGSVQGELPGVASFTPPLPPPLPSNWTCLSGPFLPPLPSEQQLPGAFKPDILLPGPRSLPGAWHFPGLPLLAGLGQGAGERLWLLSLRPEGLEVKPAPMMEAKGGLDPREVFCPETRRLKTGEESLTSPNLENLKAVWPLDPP
# Summary of the method: as §1
# [11] = target: T7, ETV7 (Homo sapiens, UniProt Q9Y603 1-341)
# T7 sequence: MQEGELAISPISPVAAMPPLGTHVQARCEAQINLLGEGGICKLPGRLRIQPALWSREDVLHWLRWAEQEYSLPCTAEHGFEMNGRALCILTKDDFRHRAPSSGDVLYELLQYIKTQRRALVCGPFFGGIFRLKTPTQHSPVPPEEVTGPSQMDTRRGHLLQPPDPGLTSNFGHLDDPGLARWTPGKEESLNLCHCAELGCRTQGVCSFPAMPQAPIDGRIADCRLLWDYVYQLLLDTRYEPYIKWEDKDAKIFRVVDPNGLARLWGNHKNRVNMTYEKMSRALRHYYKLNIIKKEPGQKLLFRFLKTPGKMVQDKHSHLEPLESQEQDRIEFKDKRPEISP
# Summary of the method: as §1
# [12] = target: T8, ETV3 (Homo sapiens, UniProt P41162-2 1-143)
# T8 sequence: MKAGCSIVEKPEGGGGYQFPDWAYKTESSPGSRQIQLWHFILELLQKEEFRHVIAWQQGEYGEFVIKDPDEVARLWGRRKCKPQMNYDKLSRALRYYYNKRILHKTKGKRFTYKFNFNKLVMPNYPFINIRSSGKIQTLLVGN
# Summary of the method: as §1
sequence,measurement,setting,value
TAGGCA,binding signal,[1],"1.03 fold enrichment (6-mer frequency, TF over GST control)"
same,binding signal,[2],"1.06 fold enrichment (6-mer frequency, TF over GST control)"
same,binding signal,[3],"1.02 fold enrichment (6-mer frequency, TF over GST control)"
same,binding signal,[4],"1.02 fold enrichment (6-mer frequency, TF over GST control)"
same,binding signal,[5],"1.05 fold enrichment (6-mer frequency, TF over GST control)"
same,binding signal,[6],"1.11 fold enrichment (6-mer frequency, TF over GST control)"
same,binding signal,[7],"1.01 fold enrichment (6-mer frequency, TF over GST control)"
same,binding signal,[8],"1.19 fold enrichment (6-mer frequency, TF over GST control)"
same,binding signal,[9],"1.08 fold enrichment (6-mer frequency, TF over GST control)"
same,binding signal,[10],"1.02 fold enrichment (6-mer frequency, TF over GST control)"
same,binding signal,[11],"1.06 fold enrichment (6-mer frequency, TF over GST control)"
same,binding signal,[12],"1.01 fold enrichment (6-mer frequency, TF over GST control)"
GGGCAT,binding signal,[6],"1 fold enrichment (6-mer frequency, TF over GST control)"
TCAGAC,binding signal,[6],"1.11 fold enrichment (6-mer frequency, TF over GST control)"

# From publication PMC7862700, “An all-to-all approach to the identification of sequence-specific readers for epigenetic DNA modifications on cytosine”
